Structures are written as SMILES. Compounds without any hit were thinned out: in the full panel of roughly 83,000, 20% have a hit.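 Step 1: grow cells in 96-well plates. Step 2: add test compound at a single concentration. Step 3: incubate 48 h. Step 4: record percent growth.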 Unmarked numbers belong to inactive results. Activity calls are given as the source filed them. The calls were made as follows: active = growth percent below 10; inactive = the rest.

Some test systems named below: MOLT-4 leukemia; SR leukemia; RPMI-8226 leukemia; OVCAR-8 ovarian; OVCAR-5 ovarian; OVCAR-4 ovarian; SK-OV-3 ovarian; IGROV1 ovarian; OVCAR-3 ovarian; HS 578T breast; NCI/ADR-RES ovarian; T-47D breast; BT-549 breast; MDA-MB-435 melanoma; SW-620 colon; MCF7 breast; HCT-116 colon; HCC-2998 colon; KM12 colon.
Common to all, as to test: NCI-60 one-dose screen, 48 h (100 = growth as untreated, 0 = no growth, -100 = all killed)
Holding throughout (conditions): 10 µM unless noted

With `c1ccc(CSC(c2ccccc2)c2ccccc2)cc1`, the growth with MOLT-4 leukemia was 115%; in the experiment on SR leukemia, 141%; with RPMI-8226 leukemia it was 94.2%; with OVCAR-8 ovarian, 109%; with OVCAR-5 ovarian, 104%; with OVCAR-4 ovarian it was 120%. Also, the growth is 123% in the experiment on SK-OV-3 ovarian; 107% in the experiment with IGROV1 ovarian; 119% in the experiment with OVCAR-3 ovarian; 112% in the experiment with HS 578T breast; 106% with NCI/ADR-RES ovarian; 117% in the experiment on T-47D breast. Besides, the growth with BT-549 breast was 116%; with MDA-MB-435 melanoma, 114%; in the experiment on SW-620 colon it was 103%; in the experiment on MCF7 breast it was 124%; in the experiment with HCT-116 colon it was 89.8%; in the experiment on HCC-2998 colon, 107%. Besides, the growth in the experiment on KM12 colon was 106%.

In the case of `COc1ccc(C/C(C)=C(\c2ccc(OCCN3CCOCC3)cc2)c2ccc(OC(=O)Cc3ccccc3)cc2)cc1`, the growth was -14.5% (active) in the experiment on MOLT-4 leukemia; -38.2% (active) with SR leukemia; -42.4% (active) with RPMI-8226 leukemia; -1.48% (active) with OVCAR-8 ovarian; 3.16% (active) in the experiment on OVCAR-5 ovarian; 4% (active) in the experiment on OVCAR-4 ovarian. For the same molecule, the growth in the experiment on SK-OV-3 ovarian is 0.737% (active); with IGROV1 ovarian, 1.9% (active); with OVCAR-3 ovarian it was -93.4% (active); with HS 578T breast, -42.1% (active); in the experiment with NCI/ADR-RES ovarian, 5.39% (active); with T-47D breast, -48.5% (active). Besides, the growth with BT-549 breast is -70.4% (active); with MDA-MB-435 melanoma, -58.9% (active); in the experiment on SW-620 colon it was -63% (active); with MCF7 breast, -53.1% (active); in the experiment with HCT-116 colon, -89.7% (active); in the experiment on HCC-2998 colon, -64.3% (active). Besides, in the experiment on KM12 colon, the growth was -35.2% (active).

For `O=C(CN1CCN(C(=O)c2ccco2)CC1)Nc1ccc(Cl)cc1C(=O)c1ccccc1Cl`, the growth in the experiment with MOLT-4 leukemia is 54.2%; in the experiment with SR leukemia, 72.7%; with RPMI-8226 leukemia it was 53.6%; in the experiment with OVCAR-8 ovarian, 87.1%; with OVCAR-5 ovarian, 95.9%; in the experiment on OVCAR-4 ovarian, 87.5%. For the same molecule, the growth with SK-OV-3 ovarian was 112%; with IGROV1 ovarian, 57.8%; in the experiment with OVCAR-3 ovarian, 115%; in the experiment with HS 578T breast, 78.3%; in the experiment with NCI/ADR-RES ovarian, 83.4%; with T-47D breast, 64.3%. The growth in the experiment with BT-549 breast was 101%; with MDA-MB-435 melanoma, 118%; in the experiment on SW-620 colon, 86.8%; with MCF7 breast, 84.9%; in the experiment with HCT-116 colon, 86.8%; in the experiment with HCC-2998 colon, 97.4%. Moreover, the growth with KM12 colon was 89.1%.

Turning to `ClC1=C(Cl)C(Cl)(C2(Cl)C(Cl)=C(Cl)C(Cl)=C2Cl)C(Cl)=C1Cl`, the growth in the experiment with MOLT-4 leukemia was -36.7% (active); with SR leukemia, -25.3% (active); in the experiment with RPMI-8226 leukemia, -37.8% (active); in the experiment on OVCAR-8 ovarian, 0.392% (active); in the experiment on OVCAR-5 ovarian, 16.1%; in the experiment with OVCAR-4 ovarian, -30.2% (active). Besides, the growth with SK-OV-3 ovarian is 87.1%; with IGROV1 ovarian, -33.3% (active); with OVCAR-3 ovarian, -77.4% (active); with HS 578T breast, 53.3%; in the experiment on NCI/ADR-RES ovarian it was 4.66% (active); in the experiment on T-47D breast it was -45.4% (active). Further, the growth with BT-549 breast was -12.3% (active); with MDA-MB-435 melanoma, -50.9% (active); in the experiment with SW-620 colon, -52.8% (active); in the experiment with MCF7 breast it was -40.9% (active); in the experiment with HCT-116 colon, -73.4% (active); with HCC-2998 colon it was 52.1%. Also, the growth in the experiment on KM12 colon is 84.5%.

In the case of `COC(=O)[C@@H](C)C[C@H](Cc1ccc2ccccc2c1)NC(=O)c1csc([C@@H](C[C@H](C(C)C)N(C)C(=O)[C@@H](NC(=O)[C@H]2CCCCN2C)C(C)C)OC(C)=O)n1`, the growth with MOLT-4 leukemia is -2.64% (active); in the experiment with SR leukemia, 6.75% (active); in the experiment on RPMI-8226 leukemia, 23.3%; in the experiment with OVCAR-8 ovarian, 37.9%; in the experiment with OVCAR-5 ovarian, 77.6%; in the experiment with OVCAR-4 ovarian, 53%. The growth with SK-OV-3 ovarian is 56.5%; in the experiment with IGROV1 ovarian, 22.7%; with OVCAR-3 ovarian, 55.8%; with HS 578T breast, 40.8%; in the experiment with NCI/ADR-RES ovarian, 60.3%; in the experiment with T-47D breast it was 72.9%. Moreover, the growth is -22.3% (active) with BT-549 breast; 19.7% with MDA-MB-435 melanoma; 51.2% with SW-620 colon; 17% in the experiment on MCF7 breast; 51.4% in the experiment on HCT-116 colon; 52.8% in the experiment with HCC-2998 colon. The growth with KM12 colon was 36.2%.

On to `O=C([O][Hg][c]1ccccc1)c1ccccc1`, for which the growth in the experiment with MOLT-4 leukemia was -27.5% (active); with SR leukemia it was -7.13% (active); in the experiment on RPMI-8226 leukemia, -36.7% (active); in the experiment with OVCAR-8 ovarian, -29% (active); in the experiment on OVCAR-5 ovarian, -82.3% (active); in the experiment on OVCAR-4 ovarian, -1.64% (active). Further, the growth was 64.9% with SK-OV-3 ovarian; -64% (active) with IGROV1 ovarian; -94.4% (active) in the experiment with OVCAR-3 ovarian; 12.9% with HS 578T breast; 37.9% in the experiment on NCI/ADR-RES ovarian; -37.8% (active) in the experiment with T-47D breast. For the same molecule, the growth in the experiment with BT-549 breast is -92.7% (active); in the experiment on MDA-MB-435 melanoma, -86.6% (active); in the experiment with SW-620 colon, -49.6% (active); in the experiment on MCF7 breast, -57.7% (active); with HCT-116 colon, -82.5% (active); in the experiment with HCC-2998 colon, 51%. Moreover, the growth with KM12 colon is 87.6%.

With `CCOC(=O)[C@@H](C)C[C@H](Cc1ccccc1)NC(=O)c1csc([C@@H](C[C@H](C(C)C)N(C)C(=O)[C@@H](NC(=O)[C@H]2CCCCN2C)C(C)(C)CC)OC(C)=O)n1`, the growth in the experiment on MOLT-4 leukemia is 13.5%; in the experiment on SR leukemia, -4.98% (active); with RPMI-8226 leukemia, -1.78% (active); in the experiment on OVCAR-8 ovarian it was 10.6%; in the experiment on OVCAR-5 ovarian it was 28%; with OVCAR-4 ovarian, 30.4%. Moreover, the growth in the experiment with SK-OV-3 ovarian was 26.9%; in the experiment with IGROV1 ovarian, 14.5%; with OVCAR-3 ovarian, 2.01% (active); with HS 578T breast it was -9.16% (active); in the experiment with NCI/ADR-RES ovarian it was 14.7%; in the experiment with T-47D breast it was 70.7%. Besides, the growth in the experiment on BT-549 breast is -40.2% (active); with MDA-MB-435 melanoma, -60.8% (active); with SW-620 colon it was 21.9%; in the experiment on MCF7 breast it was 24.2%; in the experiment on HCT-116 colon it was 0% (active); in the experiment on HCC-2998 colon, 11.9%. Also, the growth in the experiment on KM12 colon is 1.89% (active).

These data come from PubChem BioAssay (NCI).
